Bioassay records from PubChem BioAssay.
TIM10 inh: growth inhibitors of isogenic TIM10 control yeast, primary screen, counter-screen for tim10-1 yeast inhibitor project, luminescence, uHTS; 330,000 tested, 1.4% active; S. cerevisiae TIM10 strain growth, BacTiter-Glo luminescence, 24 h; inhibition, % at 10 µM; AID 463195, 2010;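 active = inhibition of 40% or more at the single tested concentration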;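 note: wild-type TIM10 isogenic control strain grown at permissive 25 °C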
tim10-1 inh: growth inhibitors of tim10-1 mutant yeast, primary screen, luminescence, uHTS. S. cerevisiae tim10-1 ts strain growth, BacTiter-Glo, 24 h. inhibition, % at 20 µM. 330,000 tested, 2.2% active;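 active = inhibition of at least 40%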;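 note: mutant grown at 25 °C; 0% = DMSO wells with yeast and 100% = wells holding no yeast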
PfHsp90 set2: growth inhibition of PfHsp90-expressing yeast, primary screen, antimalarial PfHsp90 inhibitor project, S. cerevisiae, BacTiter-Glo luminescence, single point, set 2 | BacTiter-Glo ATP, 48 h; yeast lacking PDR1 and PDR3 efflux regulators | inhibition, % at 9.4 µM | 310,000 tested, 0.32% active | AID 504621, 2011;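 active = every replicate shows inhibition above about 80%, whatever the replicate mean, limit read from the data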;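 note: 0% = DMSO neutral controls and 100% = 20 µM radicicol positive controls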
ATG4B inh: ATG4B protease inhibitors, primary screen, biochemical, fluorescence, uHTS; Cysteine protease ATG4B (Homo sapiens), Q9Y4P1; ATG4B cleavage of LC3-PLA2, NBD-HPC fluorescence, 1 h; inhibition, % at 8.33 µM; 340,000 tested, 0.51% active; AID 504462, 2011; in the data active = inhibition above about 40%
Target sequence (Q9Y4P1 whole entry, looked up): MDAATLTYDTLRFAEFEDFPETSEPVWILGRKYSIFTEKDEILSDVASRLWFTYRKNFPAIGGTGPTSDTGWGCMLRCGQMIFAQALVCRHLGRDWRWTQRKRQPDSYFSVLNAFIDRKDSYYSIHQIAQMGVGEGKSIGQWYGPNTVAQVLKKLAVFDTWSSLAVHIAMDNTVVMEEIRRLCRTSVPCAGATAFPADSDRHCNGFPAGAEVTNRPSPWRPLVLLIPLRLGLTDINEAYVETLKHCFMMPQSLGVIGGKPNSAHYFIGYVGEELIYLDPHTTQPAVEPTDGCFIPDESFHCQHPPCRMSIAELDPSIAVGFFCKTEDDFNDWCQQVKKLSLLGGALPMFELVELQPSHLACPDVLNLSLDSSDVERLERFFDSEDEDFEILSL
SKKanGAS inh: S. pyogenes SKKanGAS growth inhibitors in kanamycin, primary screen, streptokinase expression inhibitor project, SKKanGAS strain, BacTiter-Glo luminescence. AID 1662, 2009. 6 h. 300,000 tested, 1.3% active. inhibition, % at 7.5 µM;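 active = mean replicate score, as percent of positive control median, at least 50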;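 note: strain carries kanamycin resistance gene driven by streptokinase promoter and grows in 40 µg/ml kanamycin; loss of luminescence reflects streptokinase promoter inhibition or plain growth inhibition; 0% = median of DMSO wells and 100% = positive control at its reference dose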
tim23-1 inh: growth inhibitors of tim23-1 mutant yeast, primary screen, luminescence, uHTS; S. cerevisiae tim23-1 growth, BacTiter-Glo luminescence, 24 h; 330,000 tested, 1.3% active; inhibition, % at 20 µM;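 active = growth inhibition of the mutant yeast at or above 50%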;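 note: temperature-sensitive mutant grown at 25 °C; plate controls were DMSO-treated mutant yeast for no effect and medium wells lacking yeast for full effect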
tim10-1 conf: growth inhibitors of tim10-1 mutant yeast, confirmation, single concentration, luminescence, S. cerevisiae; 7,400 tested, 56% active; shares compounds with tim10-1 inh; S. cerevisiae tim10-1 ts strain growth, BacTiter-Glo, 24 h; inhibition, % at 20 µM;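 active = inhibition of yeast growth at or above a set limit in either of two repeat tests at 20 µM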;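 note: tim10-1 mutant grown at permissive 25 °C to find synthetic lethal compounds; 0% = DMSO yeast wells and 100% = medium wells without yeast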
* = called active by the depositor; . = no result given. This is a sample that favours compounds with a hit; in the whole collection about 4.7% have one here.

SMILES | TIM10 inh | tim10-1 inh | PfHsp90 set2 | ATG4B inh | SKKanGAS inh | tim23-1 inh | tim10-1 conf
C=CCN(C(=O)c1cccc(S(=O)(=O)N2CCN(C)CC2)c1)c1nc(-c2ccccc2)cs1 | 31 | 50* | 0 | -15 | -2 | 48 | 41*
O=C(Sc1ccc(Cl)cc1)c1cccc(Cn2cc(C(F)(F)F)ccc2=O)c1 | 28 | 26 | 2 | -11 | 9 | 37 | .
Fc1cccc(NC(=S)NC2CCCCCCC2)c1 | 32 | 50* | 0 | 23 | . | 46 | 27
Cc1ccc(Nc2c(-c3ccccc3O)nc3cnccn23)cc1 | 14 | 40* | -2 | 4 | 9 | 47 | 27
COc1cc(/C=C/c2nc3ccccc3s2)cc(OC)c1O | 32 | 44* | . | -16 | 0 | 37 | 27
Cc1ccc(S(=O)(=O)/N=C(\N)Nc2nc(C)c3ccccc3n2)cc1 | 7 | 45* | 7 | 2 | 8 | 31 | 10
O=C(NNc1ccc(Cl)cc1)c1cccs1 | 37 | -31 | 16 | -11 | -4 | 12 | .
CC(=O)Nc1nc2ccccc2n1Cc1ccccc1C | 13 | 46* | -20 | 1 | 25 | 18 | 27
CC(NC(=O)c1ccco1)C(c1cccs1)N1CCN(c2ccc(F)cc2)CC1 (stereo not given) | 5 | 47* | -6 | -7 | 4 | 34 | 18
CCOC(=O)N1CCN(C(=O)c2ccc(-n3c(C)ccc3C)cc2)CC1 | -9 | 15 | 14 | 3 | -4 | 8 | .
Clc1ccc(-n2ncc3c(NCCCn4ccnc4)ncnc32)cc1 | -11 | 16 | -19 | -11 | 15 | 17 | .
CC(=O)c1c(C(C)=O)c(C)n(NC(=O)c2ccccc2O)c1C | -8 | 4 | -3 | -4 | -3 | 6 | .
CCOc1ccc(OCCC(=O)OCC(=O)NCc2ccc(Cl)cc2)cc1 | -3 | 8 | 17 | 1 | -46 | -4 | .
O=C(Nc1ccc(Cl)cn1)C1CCN(c2ncnc3c2nc2n3CCCCC2)CC1 | 24 | 50* | -8 | 4 | 1 | 26 | 19
COC(=O)c1c(C(=O)OC)c(-c2ccc(F)cc2)n2c1CS(=O)(=O)C2 | -12 | 0 | -22 | 0 | 4 | 16 | .
COc1ccc(C/C(C)=N/NC(=S)Nc2ccc(C(C)C)cc2)cc1 | 10 | 40* | -29 | -7 | -2 | 34 | 25
O=C(N/N=C/CCc1ccccc1)C1CCCCC1 | 4 | 16 | -17 | -2 | -5 | 5 | .
CCC1(CC)C(=O)Nc2ccccc21 | 3 | 6 | 3 | -14 | 2 | 8 | .
CCC(=O)N(C)CCc1cc2c(c(OC)c1/C=N/NC(=O)c1ccncc1)OCO2 | -7 | 11 | -22 | 3 | 2 | -1 | .
CCOC(=O)N1CCN(C(=O)c2ccc3c(=O)n(-c4ccccc4F)c(=S)[nH]c3c2)CC1 | -9 | 12 | . | 3 | 2 | 5 | .
COc1ccc([C@H]2CC(=O)C=C(c3cc(C)ccc3OC)C2)cc1 | 0 | 10 | -13 | 4 | . | 20 | .
Cc1ccccc1NC(=S)NCc1ccc2c(c1)cc(C)n2C | 25 | 43* | -2 | 16 | 7 | 31 | 24
NCC(O)c1ccc(O)c(O)c1 (stereo not given) | . | . | -16 | 2 | . | . | .
CCCN1C(=O)/C(=N\OCC(=O)NC23CC4CC(CC(C4)C2)C3)c2ccccc21 | 19 | 42* | 4 | -6 | -7 | 47 | 22
Cc1nn(-c2cccc(Cl)c2)c2c1C(c1cccnc1)C(C#N)=C(N)O2 (stereo not given) | 21 | 41* | -14 | 10 | 29 | 15 | 31*
O=C1C2CCCN2C(c2ccccc2F)N1c1ccc(F)cc1 (stereo not given) | . | . | -13 | 4 | -9 | . | .
O=c1cc(CSc2ccc(Cl)cc2)nc(-c2ccccc2)[nH]1 | 26 | 15 | -17 | -5 | 4 | 18 | .
